# Test results published in PubChem BioAssay.
# Active and inactive are the calls of the source. Unless noted, the rule behind the calls is not given here.
# Key:
# [1] = compound effects on lung adenocarcinoma cell viability – A549, calcein-AM fluorescence, 48 h, basal, profiling panel (AID 1162); details: higher = more signal; note: test concentration not given here
# [2] = compound effects on differentiated 3T3-L1 adipocyte viability – cell-based, 3T3-L1 adipocytes, calcein-AM fluorescence, 48 h, basal, profiling panel (AID 1163); details: 3T3-L1 adipocytes viability, higher = more signal; note: test concentration not given here
# [3] = compound effects on hepatocellular carcinoma cell viability – HepG2, calcein-AM fluorescence, 48 h, basal, profiling panel (AID 1164); details: higher = more signal; note: test concentration not given here
# [4] = compound effects on multiple myeloma cell viability – MM1S, calcein-AM fluorescence, 48 h, basal, profiling panel (AID 1165); details: higher = more signal;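 note: viability of MM1S multiple myeloma cells under basal unstimulated conditions; test concentration not given here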
# [5] = calcein-AM signal in unstimulated myeloma cells – cell-based, calcein-AM fluorescence, 48 h, PK04 Diversity Set, profiling panel (AID 1166); details: RPMI8226 myeloma viability, higher = more signal;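 note: cells grown under basal conditions without added stimulus; test concentration not given here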
# [6] = JC-1 mitochondrial signal, unstimulated HepG2 cells – cell-based, JC-1 fluorescence, 24 h, 100 nL compound, profiling panel (AID 1167); details: HepG2 mitochondrial potential, higher = more signal; note: test concentration not given here
# [7] = JC-1 mitochondrial signal, unstimulated adipocytes – cell-based, JC-1 fluorescence, 3T3-L1 adipocytes, 24 h, 100 nL compound, profiling panel (AID 1168); details: JC-1 mitochondrial fluorescence, higher = more signal, called active from +8 up or from −8 down; note: test concentration not given here
# [8] = JC-1 mitochondrial signal, unstimulated myeloma cells – cell-based, JC-1 fluorescence, RPMI8226, 24 h, 100 nL compound, profiling panel (AID 1169); details: JC-1 mitochondrial potential fluorescence, higher = more signal; note: test concentration not given here
# [9] = JC-1 mitochondrial signal, unstimulated MM1S myeloma – cell-based, JC-1 fluorescence, 24 h, 100 nL compound, profiling panel (AID 1170); details: MM1S mitochondrial potential, higher = more signal; note: test concentration not given here
# [10] = resazurin metabolic signal in A549 cells – cell-based, resazurin fluorescence, 24 h, PK04 Diversity Set, profiling panel (AID 1171); details: A549 viability, higher = more signal, called active from +8 up or from −8 down; note: test concentration not given here
# [11] = resazurin metabolic signal in HepG2 cells – cell-based, resazurin fluorescence, 24 h, PK04 Diversity Set, profiling panel (AID 1172); details: HepG2 viability, higher = more signal; note: test concentration not given here
# [12] = budding yeast growth changes without added modifier – OD600, strain BY4716, 24 h, basal condition, primary screen (AID 1173); details: S. cerevisiae BY4716 growth, OD600, 24 h; higher = more signal, called active from +8 up or from −8 down
# [13] = viability profiling in MM1S myeloma cells – cell-based, resazurin fluorescence, basal, 24 h, PK04 Diversity Set, profiling panel (AID 1174); details: higher = more signal, called active from +8 up or from −8 down; note: test concentration not given here
# [14] = target: Dihydroorotate dehydrogenase (quinone), mitochondrial (Plasmodium falciparum (isolate 3D7)) (UniProt Q08210); assay: inhibition of P. falciparum DHODH – biochemical, C-terminal His tag, absorbance 600 nm, primary screen (AID 1175); details: PfDHODH enzyme, DCIP absorbance 600 nm; higher = more signal, called active from +8 up or from −8 down;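 note: recombinant parasite enzyme with a five histidine tag at its C terminus; test concentration not given here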
# [15] = inhibition of PAO1 biofilm formation – strain PAO1, LB-PBS medium, absorbance 600 nm, primary screen (AID 1176); note: test concentration not given here; details: P. aeruginosa PAO1 growth/biofilm, A600, 12 h; higher = more signal
# [16] = growth modulation of vineyard yeast isolate – strain RM11-1a, OD600, basal, 24 h, primary screen (AID 1177);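 note: cultures grown under basal conditions with no added stressor; test concentration not given here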; details: S. cerevisiae RM11-1a growth, OD600, 24 h; higher = more signal, called active from +8 up or from −8 down
# [17] = growth of efflux-deficient E. coli DRC39 – strain DRC39, OD650, 24 h, E. coli filamentation inducers, primary screen (AID 1178);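 note: growth measured as culture turbidity by optical density at 650 nm; test concentration not given here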; details: E. coli DRC39 acrAB, higher = more signal, called active from +8 up or from −8 down
# [18] = growth of efflux-deficient E. coli DRC39 – strain DRC39, OD650, 48 h, E. coli filamentation inducers, primary screen (AID 1179);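 note: screen aims at cell division blockers that make cells filament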; details: E. coli DRC39 delta-acrAB growth, higher = more signal, called active from +8 up or from −8 down
# [19] = viability profiling in RPMI8226 myeloma cells – cell-based, resazurin fluorescence, basal, 24 h, PK04 Diversity Set, profiling panel (AID 1180); details: higher = more signal;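 note: RPMI8826 multiple myeloma cell line at 5000 cells per well; test concentration not given here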
# [20] = target: E3 ubiquitin-protein ligase XIAP (Homo sapiens) (UniProt P98170); assay: small molecules binding XIAP protein – biophysical, small-molecule microarray, fluorescence 635 nm, primary screen (AID 1181); details: higher = more signal;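 note: score merges 667 nm emission and signal to noise over triplicate slides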
# E3 ubiquitin-protein ligase XIAP (Homo sapiens), sequence (P98170 whole entry, looked up): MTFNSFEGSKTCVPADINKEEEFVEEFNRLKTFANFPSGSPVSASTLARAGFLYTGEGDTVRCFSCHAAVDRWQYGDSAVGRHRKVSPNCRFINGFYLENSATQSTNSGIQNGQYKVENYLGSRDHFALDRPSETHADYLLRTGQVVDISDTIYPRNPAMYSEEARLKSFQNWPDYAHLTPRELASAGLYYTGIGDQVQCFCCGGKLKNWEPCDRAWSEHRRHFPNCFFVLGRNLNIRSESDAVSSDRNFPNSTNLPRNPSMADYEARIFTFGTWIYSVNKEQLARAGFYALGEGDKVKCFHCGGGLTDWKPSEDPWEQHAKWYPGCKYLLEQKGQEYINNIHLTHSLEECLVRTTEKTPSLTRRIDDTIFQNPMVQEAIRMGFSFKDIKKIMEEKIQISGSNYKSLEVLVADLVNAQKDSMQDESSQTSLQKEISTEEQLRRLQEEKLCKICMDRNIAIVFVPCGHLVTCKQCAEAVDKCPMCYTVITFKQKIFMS
# Dihydroorotate dehydrogenase (quinone), mitochondrial (Plasmodium falciparum (isolate 3D7)), sequence (Q08210 whole entry, looked up): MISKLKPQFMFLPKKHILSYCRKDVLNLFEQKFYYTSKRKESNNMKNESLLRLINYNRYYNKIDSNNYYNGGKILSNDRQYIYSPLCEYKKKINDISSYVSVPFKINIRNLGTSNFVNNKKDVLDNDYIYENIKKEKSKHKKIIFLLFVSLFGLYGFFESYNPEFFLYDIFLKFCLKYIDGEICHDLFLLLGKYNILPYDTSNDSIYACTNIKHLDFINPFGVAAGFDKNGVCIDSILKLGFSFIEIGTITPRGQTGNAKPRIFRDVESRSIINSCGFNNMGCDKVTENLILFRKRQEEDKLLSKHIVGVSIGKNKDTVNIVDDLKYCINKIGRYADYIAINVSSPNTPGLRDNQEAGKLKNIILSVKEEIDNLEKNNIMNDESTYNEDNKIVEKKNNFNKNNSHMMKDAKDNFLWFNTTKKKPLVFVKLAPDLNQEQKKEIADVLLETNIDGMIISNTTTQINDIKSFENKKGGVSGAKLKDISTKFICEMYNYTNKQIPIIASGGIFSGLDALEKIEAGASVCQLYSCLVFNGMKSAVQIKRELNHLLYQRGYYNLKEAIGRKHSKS
compound,measurement,setting,value
CC(CCN1CCCCc2nc(C)c(C)cc21)=NO[C@H](C)c1cn([C@@H]2COC[C@H]2O)nn1,z-score,[1],0.368
same,z-score,[2],-0.807
same,z-score,[3],0.251
same,z-score,[4],0.287
same,z-score,[5],0.0323
same,z-score,[6],0.0457
same,z-score,[7],0.229 (inactive)
same,z-score,[8],1.18
same,z-score,[9],-0.992
same,z-score,[10],-0.454 (inactive)
same,z-score,[11],0.404
same,z-score,[12],1.62 (inactive)
same,z-score,[13],-1.64 (inactive)
same,composite z-score,[14],-0.21 (inactive)
same,z-score,[15],-0.561 (inactive)
same,z-score,[16],0.811 (inactive)
same,z-score,[17],0.715 (inactive)
same,z-score,[18],0.821 (inactive)
same,z-score,[19],-0.256
same,composite z-score,[20],0.256
CCOC(=O)[C@H](CC(C)C)NC(=O)CCC1CC(OC(=O)NCCc2ccc(F)cc2)CC2(CCCC(COC(=O)NCc3cccc(C(F)(F)F)c3)O2)O1 (stereo not given in full),z-score,[1],-0.366
same,z-score,[2],-0.289
same,z-score,[3],-0.581
same,z-score,[4],-3.37
same,z-score,[5],0.277
same,z-score,[6],-0.471
same,z-score,[7],-0.512 (inactive)
same,z-score,[8],0.652
same,z-score,[9],-0.0831
same,z-score,[10],-0.209 (inactive)
same,z-score,[11],0.0989
same,z-score,[12],0.924 (inactive)
same,z-score,[13],0.0492 (inactive)
same,composite z-score,[14],0.324 (inactive)
same,z-score,[15],0.672 (inactive)
same,z-score,[16],0.924 (inactive)
same,z-score,[17],0.687 (inactive)
same,z-score,[18],0.0609 (inactive)
same,z-score,[19],0.15
same,composite z-score,[20],-0.383
CCOC(=O)NN=C1C[C@@H](O)[C@@H](O)[C@@H]2[C@@H]3C(=O)N(C[C@@H]4CCCO4)C(=O)[C@@H]3CC[C@H]12,z-score,[1],-0.0295
same,z-score,[2],0.127
same,z-score,[3],-1.17
same,z-score,[4],-0.0085
same,z-score,[5],0.121
same,z-score,[6],-0.686
same,z-score,[7],-0.408 (inactive)
same,z-score,[8],-0.38
same,z-score,[9],-0.229
same,z-score,[10],0.159 (inactive)
same,z-score,[11],0.0254
same,z-score,[12],0.197 (inactive)
same,z-score,[13],-0.841 (inactive)
same,composite z-score,[14],-1.36 (inactive)
same,z-score,[15],-0.495 (inactive)
same,z-score,[16],-0.396 (inactive)
same,z-score,[17],0.213 (inactive)
same,z-score,[18],0.626 (inactive)
same,z-score,[19],-0.248
same,composite z-score,[20],-0.02
CO[C@@H]1C=CCC(=O)N[C@@H](C)C(=O)OC[C@@H](OC)[C@H](C)C=CCC(=O)OC[C@H]1C,z-score,[1],0.234
same,z-score,[2],0.374
same,z-score,[3],0.0804
same,z-score,[4],0.316
same,z-score,[5],0.389
same,z-score,[6],0.589
same,z-score,[7],-0.848 (inactive)
same,z-score,[8],0.674
same,z-score,[9],0.704
same,z-score,[10],0.474 (inactive)
same,z-score,[11],-0.103
same,z-score,[12],-0.615 (inactive)
same,z-score,[13],0.697 (inactive)
same,composite z-score,[14],-0.765 (inactive)
same,z-score,[15],-0.507 (inactive)
same,z-score,[16],-0.718 (inactive)
same,z-score,[17],0.267 (inactive)
same,z-score,[18],-0.42 (inactive)
same,z-score,[19],0.103
same,composite z-score,[20],-0.169
CCOC(=O)CCN1C(=O)[C@H]2[C@H]3[C@H](O)[C@H](O)CC(=NNC(=O)OCc4ccc(OC)cc4)[C@H]3CC[C@H]2C1=O,z-score,[1],-0.185
same,z-score,[2],-0.385
same,z-score,[3],-0.0426
same,z-score,[4],-0.885
same,z-score,[5],-0.87
same,z-score,[6],-0.146
same,z-score,[7],-0.447 (inactive)
same,z-score,[8],-0.207
same,z-score,[9],-0.387
same,z-score,[10],-0.495 (inactive)
same,z-score,[11],0.0785
same,z-score,[12],-3 (inactive)
same,z-score,[13],-0.451 (inactive)
same,composite z-score,[14],0.0913 (inactive)
same,z-score,[15],1.07 (inactive)
same,z-score,[16],-0.595 (inactive)
same,z-score,[17],-0.653 (inactive)
same,z-score,[18],-0.652 (inactive)
same,z-score,[19],-0.244
same,composite z-score,[20],0.12
CCN1C(=O)[C@H]2[C@H]3[C@H](O)[C@H](O)CC(=NNC(=O)OCc4ccccc4)[C@@H]3CC[C@H]2C1=O,z-score,[1],-0.0627
same,z-score,[2],0.0682
same,z-score,[3],-0.131
same,z-score,[4],-0.0309
same,z-score,[5],0.718
same,z-score,[6],-0.653
same,z-score,[7],-1.19 (inactive)
same,z-score,[8],-0.118
same,z-score,[9],-0.458
same,z-score,[10],-0.32 (inactive)
same,z-score,[11],-0.501
same,z-score,[12],0.226 (inactive)
same,z-score,[13],-0.453 (inactive)
same,composite z-score,[14],-0.283 (inactive)
same,z-score,[15],-0.814 (inactive)
same,z-score,[16],-0.338 (inactive)
same,z-score,[17],0.313 (inactive)
same,z-score,[18],0.0507 (inactive)
same,z-score,[19],-0.747
same,composite z-score,[20],-0.0476
CC(CCN1CCCc2nc(C)c(C)cc21)=NO[C@H](C)c1cn([C@@H]2COC[C@H]2O)nn1,z-score,[1],0.105
same,z-score,[2],-0.563
same,z-score,[3],0.243
same,z-score,[4],-0.674
same,z-score,[5],-0.0215
same,z-score,[6],0.219
same,z-score,[7],0.707 (inactive)
same,z-score,[8],0.641
same,z-score,[9],-0.825
same,z-score,[10],-0.294 (inactive)
same,z-score,[11],-0.537
same,z-score,[12],0.593 (inactive)
same,z-score,[13],-0.144 (inactive)
same,composite z-score,[14],-0.0105 (inactive)
same,z-score,[15],-0.525 (inactive)
same,z-score,[16],0.836 (inactive)
same,z-score,[17],0.973 (inactive)
same,z-score,[18],0.741 (inactive)
same,z-score,[19],-1.6
same,composite z-score,[20],0.0264
CC(C)=NO[C@H](C)c1cn([C@@H]2COC[C@H]2O)nn1,z-score,[1],0.874
same,z-score,[2],-0.573
same,z-score,[3],0.818
same,z-score,[4],0.0495
same,z-score,[5],-0.275
same,z-score,[6],1.01
same,z-score,[7],0.0682 (inactive)
same,z-score,[8],0.183
same,z-score,[9],-0.593
same,z-score,[10],-0.483 (inactive)
same,z-score,[11],-1.51
same,z-score,[12],-0.0346 (inactive)
same,z-score,[13],-0.508 (inactive)
same,composite z-score,[14],0.0741 (inactive)
same,z-score,[15],0.101 (inactive)
same,z-score,[16],-0.683 (inactive)
same,z-score,[17],0.504 (inactive)
same,z-score,[18],0.82 (inactive)
same,z-score,[19],-0.469
same,composite z-score,[20],-0.152
COC(=O)[C@H](Cc1ccccc1)NC(=O)[C@@H](C)CO,z-score,[1],-0.457
same,z-score,[2],0.802
same,z-score,[3],-0.196
same,z-score,[4],-2.56
same,z-score,[5],-2.56
same,z-score,[6],0.892
same,z-score,[7],-0.218 (inactive)
same,z-score,[8],-0.186
same,z-score,[9],-0.209
same,z-score,[10],-0.234 (inactive)
same,z-score,[11],-0.427
same,z-score,[12],-0.462 (inactive)
same,z-score,[13],-0.0481 (inactive)
same,composite z-score,[14],-2.16 (inactive)
same,z-score,[15],0.733 (inactive)
same,z-score,[16],0.0469 (inactive)
same,z-score,[17],-1.48 (inactive)
same,z-score,[18],-0.84 (inactive)
same,z-score,[19],-0.376
same,composite z-score,[20],0.0154
